From PubChem BioAssay (NCI)
This is part of a sample that, as a whole, favours compounds with a hit. Of some 83,000 tested, about 20% had one in any assay.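 Activity criterion: percent growth below 10, measured after cells in 96-well plates were exposed to a single compound concentration for 48 hours.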 A number with no mark means an inactive call. Calls of active or inactive are those of the source.

Experiments:
Assay in all cases: NCI-60 one-dose screen, 48 h (100 = growth as untreated, 0 = no growth, -100 = all killed)
Details in all cases: 10 µM unless noted
HCT-15 colon = system: HCT-15 colon
HT29 colon = system: HT29 colon
SNB-75 CNS = system: SNB-75 CNS
SNB-19 CNS = system: SNB-19 CNS
U251 CNS = system: U251 CNS
PC-3 prostate = system: PC-3 prostate
SK-MEL-5 melanoma = system: SK-MEL-5 melanoma
UACC-62 melanoma = system: UACC-62 melanoma
LOX IMVI melanoma = system: LOX IMVI melanoma
SK-MEL-28 melanoma = system: SK-MEL-28 melanoma

SMILES	growth (HCT-15 colon)	growth (HT29 colon)	growth (SNB-75 CNS)	growth (SNB-19 CNS) [%]	growth (U251 CNS)	growth (PC-3 prostate)	growth (SK-MEL-5 melanoma)	growth (UACC-62 melanoma)	growth (LOX IMVI melanoma)	growth (SK-MEL-28 melanoma)
O=C(NC(=S)Nc1ccc(-c2nc3ccccc3[nH]2)cc1)c1ccc2ccccc2c1	29.2%	21.8%	-62.4% (active)	66.2	13.9%	22.8%	14.7%	34.1%	-45.8% (active)	–
CC(=O)Nc1cccc(C2=CC(c3ccc(C)cc3)n3ncnc3N2)c1 (stereo not drawn)	99.3%	109%	94.2%	91.1	97.3%	84.1%	91.3%	85.6%	93.8%	–
COc1ccc(/C(C)=C(\c2ccc(Cl)cc2)c2ccc(OCCCN(C)C)cc2)cc1F	7.7% (active)	3.41% (active)	70.6%	67	38.5%	59.2%	84.1%	45.7%	-74.1% (active)	37.8%
CCOC(=O)c1ccc(NC(=O)CCCN(CC)CC)cc1	105%	88.6%	106%	111	98.2%	78.3%	110%	104%	97.7%	–
CC(C)OC(=O)NNC(=O)c1ccncc1	101%	110%	91%	105	98.1%	104%	114%	94%	101%	–
Nc1ccc(-c2cc3c(Nc4ccc(OCc5cccc(F)c5)c(Cl)c4)ncnc3s2)cc1	32.9%	84.5%	87.2%	77.3	57%	29.6%	57.7%	55.7%	24.5%	–
COc1ccc(-c2cncnc2N)cc1OC	103%	111%	88.3%	108	97.7%	90.6%	106%	112%	98.6%	106%
C/C(=N\NC(=O)Cn1c(-c2ccc(S(C)(=O)=O)cc2)nc2cc(Cl)ccc21)c1ccc(Cl)cc1	77%	79.7%	69.7%	84.3	79.7%	49.2%	84.2%	76.2%	89.4%	–
C[C@@H]1CC[C@@H]2[C@@H]1[C@H](OC(=O)/C=C/c1ccccc1)[C@]1(C3CCCCC3)C[C@@H](NC(=O)CO)[C@@]2(C)O1	99%	86%	85%	104	111%	94%	104%	97%	100%	–
CNC(=O)c1c(NC(=O)c2ccc(C(C)(C)C)cc2)sc2c1CCC(=O)C2	-20.5% (active)	3.63% (active)	-27.8% (active)	17.7	4.12% (active)	-0.67% (active)	-83.1% (active)	0.579% (active)	8.5% (active)	12.2%
CCNCCNc1cc(C2CCCC2)c(C#N)c2nc3ccccc3n12	26.8%	-9.9% (active)	-33.3% (active)	36.8	-19.1% (active)	39.6%	-56.7% (active)	-81.4% (active)	-79% (active)	-63.8% (active)
Cc1ccc2c(n1)C(=O)C(Oc1ccc(F)cc1)=CC2=O	81.8%	108%	83%	110	95.3%	98.9%	91.4%	99.7%	88.5%	113%
CC(=O)C(C(C)=O)c1nc2sc3cc(Cl)ccc3n2c(=N)c1C#N	94.2%	92.4%	41.2%	78.8	82.3%	65.2%	74.6%	61.6%	79.7%	103%
Cc1ccc(NC(=O)C(Cl)Cl)cc1	105%	92.7%	101%	101	94.7%	91.8%	99.4%	98.6%	99.6%	98.2%
COc1cc(C(=O)/C=C/c2c(C(F)(F)F)nc3ccccn23)cc(OC)c1OC	-44.2% (active)	-56.5% (active)	1.22% (active)	14.6	-60.2% (active)	7.45% (active)	-95.2% (active)	-75.6% (active)	-79.8% (active)	-65.2% (active)
CC(=[N-])N1CCC[C@@H](Nc2c3ccccc3nc3ccccc23)C1.[Cl][Pt].[NH-]CCC[NH-]	48.2%	1.38% (active)	3.22% (active)	53.3	44.3%	70.6%	-84.4% (active)	-63.3% (active)	27.9%	2.14% (active)
c1ccc2c(c1)ncn2-c1nc2ccccc2n2c1nc1ccccc12	43.1%	40.9%	81.3%	86.8	87.6%	72.4%	55.8%	77.3%	79.1%	107%
O=C1Nc2ccccc2/C1=N/N=C/c1c[nH]c2ccccc12	72.2%	80.8%	45.5%	88.1	73.6%	81.5%	76.8%	38.4%	68.4%	96.3%
COc1c(C)cnc(CSc2nc(-c3ccc(C)cc3)cn2-c2ccc(Cl)cc2)c1C	98%	73.8%	98.7%	93.7	104%	81.7%	105%	81.8%	96.5%	97.4%
COc1ccc(NC(=O)c2cccc(-c3cc(=O)c4c(O)c(OC)c(OC)cc4o3)c2)cc1	107%	87.7%	-5.24% (active)	61.6	73.2%	86.2%	91.4%	81.1%	79.7%	104%
CCNCCNc1cc(-c2ccc(F)cc2)c(C#N)c2nc3ccccc3n12	23.8%	16.6%	48.4%	79.3	17.1%	42.1%	-62.9% (active)	12.7%	-77.4% (active)	-91% (active)
C=C1C(=O)O[C@H]2[C@H]1CC/C(COC(=O)NCc1ccc(Cn3c(=O)sn(CCCCl)c3=O)cc1)=C\CC[C@@]1(C)O[C@@H]21	8.02% (active)	-30.2% (active)	70.2%	76.1	57.7%	67.1%	42.5%	26.8%	-48.2% (active)	28.1%
CCCCCCCCn1cc(C2=C(c3coc4ccc(OC)cc34)C(=O)NC2=O)c2ccccc21	97.4%	99.3%	84.8%	108	97.2%	107%	99.2%	96.2%	61.2%	101%
O=C1N(c2ccccc2)C(=S)N[C@]12[C@H](c1ccccc1)C1CCCN1[C@]21C(=O)NC2C=CC(Cl)=C[C@H]21 (stereo partly drawn)	100%	82.6%	96.6%	101	85%	47.8%	93.1%	82.7%	100%	117%
CCOC(=O)c1sc2ccc(NCc3nc[nH]c3C)cc2c1NC(=O)c1cc(OC)c(OC)c(OC)c1	92.7%	88.9%	92.8%	93	92.3%	85%	96.9%	92.9%	67.9%	83%
Cc1nc(Nc2ccc(S(=O)(=O)Nc3cc(C)on3)cc2)c2ccccc2n1	99.1%	98.6%	83.2%	110	101%	96.9%	99.7%	98.2%	102%	110%
CCn1c(Sc2nnc(Nc3ccccc3)s2)nc2c1c(=O)n(C)c(=O)n2C	97.6%	137%	101%	95	103%	100%	99.2%	90.2%	95.9%	93%
